The list is not random: actives were taken first. Their share in the collection is about 4.8%.
ATXN2 expr inh = reduces ATXN2 reporter expression in HEK-293 cells | HEK-293 ATXN2-luciferase reporter, luminescence, 24 h | 360,000 compounds, 0.72% hits | AID 1745845 | Potency, µM (titrated, usually from 57 µM), hits mostly inhibitors; note: nearly all actives have a fitted effect of over 55% in size
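ATXN2-luciferase reporter cells (luciferase flanked by upstream and downstream ATXN2 gene portions) were treated 24 h at 37 °C with compounds at up to 57 uM. SteadyGlo luminescence gave expression; GF-AFC fluorescence gave viability.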
USP1 inh = blocks the human USP1/UAF1 deubiquitinase complex; Potency, µM (titrated, usually from 57.1 µM), most hits filed as inhibitors; AID 743255; 390,000 compounds, 0.23% hits; recombinant USP1/UAF1, Ub-Rhodamine cleavage fluorescence; note: nearly all actives have a fitted effect of over 60% in size
Target sequence (O94782 whole entry, looked up): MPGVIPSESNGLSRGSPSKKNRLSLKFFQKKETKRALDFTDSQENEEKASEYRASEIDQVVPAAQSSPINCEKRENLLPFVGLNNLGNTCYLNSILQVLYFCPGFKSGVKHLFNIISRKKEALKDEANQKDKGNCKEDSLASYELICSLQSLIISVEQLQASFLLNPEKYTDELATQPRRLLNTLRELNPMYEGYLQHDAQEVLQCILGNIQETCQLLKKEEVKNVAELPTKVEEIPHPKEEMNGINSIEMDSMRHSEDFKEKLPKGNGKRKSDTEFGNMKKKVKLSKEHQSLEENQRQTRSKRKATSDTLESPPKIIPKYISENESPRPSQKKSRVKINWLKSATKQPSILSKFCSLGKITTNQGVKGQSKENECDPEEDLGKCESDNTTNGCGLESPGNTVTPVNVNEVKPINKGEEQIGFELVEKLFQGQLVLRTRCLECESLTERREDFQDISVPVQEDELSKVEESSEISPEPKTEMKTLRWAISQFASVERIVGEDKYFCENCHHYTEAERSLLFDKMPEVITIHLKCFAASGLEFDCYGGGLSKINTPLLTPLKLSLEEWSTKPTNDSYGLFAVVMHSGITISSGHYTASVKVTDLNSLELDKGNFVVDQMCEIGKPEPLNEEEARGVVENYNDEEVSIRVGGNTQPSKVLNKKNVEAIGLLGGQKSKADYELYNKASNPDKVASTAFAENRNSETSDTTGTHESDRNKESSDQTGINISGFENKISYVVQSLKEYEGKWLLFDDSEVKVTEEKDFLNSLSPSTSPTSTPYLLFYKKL
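1 nM enzyme complex + cpd, 15 min RT; start with Ub-Rho 150nM final; kinetic fluorescence ex 480/em 540, 6 reads q60 s. Buffer 50mM HEPES pH 7.8, 0.5mM EDTA, 0.1 mg/ml BSA, 1mM TCEP, 0.01% Tween-20.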
IL-1B inflam inh = inflammasome signaling inhibition, IL-1 beta readout | THP-1 LPS/ATP IL-1B secretion, AlphaLISA, 16 h; hits give low values | activity change, % at 57.5 µM | 360,000 compounds, 4.7% hits | AID 743279; in the data active = activity change below about -50%; inconclusive = mostly about -30% to -49%
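THP-1 cells pretreated 1 hr with compounds (up to 57.5 uM final), then stimulated with LPS (250 ng/mL final) plus ATP (1.25 mM final); secreted IL-1B measured by AlphaLISA after 16 hr, decreased signal indicating inhibition.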
USP2a inh = USP2a (human) protease inhibition | O75604 | USP2 core, Ub-CHOP2 coupled fluorogenic reporter, 485/531 | Potency, µM (doses to about 38.3 µM), usual class: inhibitors | 330,000 compounds, 0.01% hits
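Cell-free coupled assay: 10nM USP2 core preincubated 30min RT with compound in Tris-HCl pH 8.0/CaCl2/CHAPS buffer, then 25nM Ub-CHOP2 and 25nM reporter substrate; fluorescence (Ex 485/Em 531) read after 60min RT, normalized to NEM inhibition, concentration-response curves fitted.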
S2 tox = cell viability loss in ATXN counter-screen. 400,000 compounds, 0.49% hits. Potency, µM (top dose mostly 56.7 µM), usual class: cytotoxic. S2 cells (HEK-293 line with an ATXN2-luciferase reporter) viability, CellTiter-Fluor protease fluorescence, 24 h; note: nearly all actives have a fitted effect of over 40% in size
A number is an active result; 0 = inactive; ? = inconclusive; - = no result given; ! = a repeat was not active; [ ] = another dose, or the depositor's remark. Unless noted, calls come from the whole dose curve; as a rule, active = well fitted curve in the direction sought with a large enough effect; inconclusive = small, poorly fitted or top-dose-only effect, or another doubt; inactive = no such curve, though single readings can be large; an effect the other way counts as inactive or inconclusive.

SMILES	ATXN2 expr inh	USP1 inh	IL-1B inflam inh	USP2a inh	S2 tox
O=C(Nc1nc(-c2cccs2)c(-c2ccccc2)s1)c1ccco1	0	0	-54	0	?
CN(CCC#N)C(=O)COC(=O)c1ccccc1C(=O)c1ccc(Cl)c([N+](=O)[O-])c1	0[11.3 µM]	0	-105.6	0	-
Nc1nc(Nc2ccccc2)sc1C(=O)c1ccccc1	0	0	-	0	0
O=C(NC1CCCCC1)C(c1cccnc1)N(C(=O)CCl)c1ccc(F)cc1 (stereo not given)	4µM	0	-103	0	6.3µM
COc1ccc2[nH]c(O)c(N=O)c2c1	0	0	0	0	0
CCC(=O)NNC(=S)NC(=O)c1ccc(C)cc1	?	0	-61	0	0
COc1cccc(CN(C)C(=O)c2cccc(S(=O)(=O)N3CCN(Cc4ccccc4)CC3)c2)c1OC	0	0	0	0	0
Cc1ccc(OCc2nnc(SCC(=O)O)n2-c2ccccc2)cc1	0	0	0	-	0
COc1ccc(-n2ccnc(SCC(=O)NCc3ccc(C)cc3)c2=O)cc1Cl	0	0	0	0	0
COc1ccc(S(=O)(=O)N2CCCCCC2)cc1C(=O)Nc1ccc(C(=O)N(C)C)cc1	0	0	0	0	0
Cc1ccc(C(O)c2ncc(-c3cccc(C(F)(F)F)c3)[nH]2)c(C)c1 (stereo not given)	0	-	0	-	?
C[C@@H](C(=O)NCc1ccccc1)[C@@H]1C[C@@]1(C)[C@@H](NC(=O)OCc1ccccc1)c1ccccc1	0	0	-57	0	0
COC(=O)[C@]12CCCCC=C1N(CCc1ccc(OC)c(OC)c1)C(=O)[C@H](CC(=O)NCCCN1CCCC1=O)C2	-	-	0	-	-
CC(C)C[C@H](NC(=O)N1CCn2c1nc1ccccc12)C(=O)NCCc1ccccc1	0	0	-51	0	0
CC(C)c1ccc(NC(=O)C(c2ccc3c(c2)OCO3)N2CCCCC2)cc1 (stereo not given)	0	0	0	?	?
O=C1CC(c2ccco2)CC2=C1C=Nc1ccccc1N2 (stereo not given)	0	0	0	0	0
Cc1cccc(COCC(Cc2ccccc2)N2CCN(C(=O)c3cccc(C)c3)CCC2=O)c1 (stereo not given)	0	0	0	0	?
N#CC(=C1C=CC(=NO)C(Cl)=C1)c1ccc(Cl)cc1	0	0	-54	-	?
CCOc1ccccc1NC(=O)/C=C/c1ccccc1[N+](=O)[O-]	0	0	-69	0	0
Cc1cc(C(C)(C)C)cc(C)c1Cn1c2[n+](c3ccc(C(F)(F)F)cc31)CCCCC2	?	0	-108	0	0
COCCCNC(=O)C1CCCN(c2nn3cc(-c4ccc(C)cc4)nc3s2)C1 (stereo not given)	-	0	-	-	-
NC(=O)C1CCN(c2oc(-c3cccs3)nc2S(=O)(=O)c2ccc(Br)cc2)CC1	0	?	0	0	?
COc1ccc(N2CCc3c(C)nc4c(OC)cc(OC)cc4c32)cc1	0	0	-	0	0
Cc1ccc(-n2c(SCC(=O)N3CCC(C)CC3)nc3c([nH]c4ccccc43)c2=O)cc1	-	0	-	-	-
COc1cc(OC)cc(-c2cc3nc(C)c(CCC(=O)NCc4ccc(Cl)cc4)c(C)n3n2)c1	?	0	-	-	?
SMILES	ATXN2 expr inh	USP1 inh	IL-1B inflam inh	USP2a inh	S2 tox
CCc1ccccc1NC(=O)Cn1nc(CC)n2c(cc3sccc32)c1=O	-	0	-	-	-
COc1cc(OC)cc(C(=O)Nc2cc(-c3nc4ccccc4[nH]3)ccc2C)c1	?	0	-	-	?
O=C(N/C(=C\c1cccc([N+](=O)[O-])c1)C(=O)N(CCO)CCO)c1ccco1	0[11.3 µM]	0	-51.3	0	0
Cc1cccc(S(=O)(=O)NC(=O)C2(C)CCN2C(=O)c2ccccc2)c1 (stereo not given)	0	-	0	-	0
CCC(=O)NCc1nc(-c2cccc(NC(=O)c3ccc(C)s3)c2)oc1C	-	-	-	-	0
CC(C)=C1SC(N2CCN(c3ccc(Cl)cc3)CC2)=NC1=O	?	0	-60.4	0	0
CN(C)CCCn1c(N)c(S(=O)(=O)c2ccccc2)c2nc3ccccc3nc21	0	0	0	0	0
Cc1cccn2c(=O)c(C=O)c(Sc3ncccn3)nc12	0	0	-64.8	0	0
CCN(CC)c1ccc(/C=C2\C(=O)c3ccc(C(=O)O)cc3C2=O)cc1	0	14µM	0	0	0
CC1CCCN(c2nc(-c3cccnc3)nc3scc(-c4ccccc4)c23)C1 (stereo not given)	0	0	-61	0	0
Cc1ccc(/C=N/NC(=O)c2ccc(N(C)S(=O)(=O)c3ccccc3)cc2)cc1	0	?	-53	0	0
COCCN=C1N[C@@H](c2cccc(C(F)(F)F)c2)C(C(=O)OC)=C(C)N1Cc1ccccc1	?	0	-56.1	0	?
Cc1cccc(C(C)C)c1NC(=O)COC(=O)CCN1C(=O)C2CC=CCC2C1=O (stereo not given)	0	0	0	0	0
CCCn1c2ccc(C)cc2c2nnc(SCCN3CCOCC3)nc21	0	0	-61.3	0	0
Cc1ccc(C)c(OCC(O)CN2CCN(CCN3C(=O)c4cccc5cccc(c45)C3=O)CC2)c1 (stereo not given)	?	0	-102.1	0	?
O=C(/C=C/c1ccccc1Cl)Nc1cccc(S(=O)(=O)NC2=NCCCCC2)c1	0	0	-64	0	?
O=C(CC1Nc2cccc3cccc(c23)NC1=O)Nc1ccccc1 (stereo not given)	0	0	-62.6	0	0
CN1CCN(C(=O)CCN2C(=O)/C(=C\c3ccc(Cl)cc3Cl)SC2=S)CC1	0	0	-84.6	0	?
CCOC(=O)c1ccc(N=c2sc(C(=O)OC)cc(=O)n2CCCN2CCOCC2)cc1	?	0	-57!	0	?
CCNC(=O)/C(C#N)=C/c1c(N2CCN(c3ccccc3)CC2)nc2c(C)cccn2c1=O	0	0	0	0	0
Cc1ccc(C)c(N2CCN(CCCNC(=O)Cn3cccc3C(=O)c3ccccc3)CC2)c1	?	?	0	0	16.8µM
COc1ccc(C(CNC(=O)c2ccc(NS(=O)(=O)c3ccc4c(c3)OCCO4)cc2)N(C)C)cc1 (stereo not given)	0	0	0	0	0

From PubChem BioAssay
